# PubChem BioAssay
# Inconclusive results are not listed. Active and inactive are the calls of the source.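 How the source made its calls, unless noted: active means normalized viability below 100% at a tested concentration; inactive means the rest.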
# Legend:
# [1] = viability loss in pontine glioma line – cell-based, SU-DIPG-XVII, MIPE5.0, CellTiter-Glo, qHTS, dose response (AID 1347060; cut-off not given, nearly all actives have AC50 up to about 26 µM;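 on AC50: cells exposed to compound for 48 hours before viability readout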); details: CellTiter-Glo ATP luminescence
# [2] = viability loss in pontine glioma line – cell-based, JHH-DIPG-1, MIPE4.0, CellTiter-Glo, qHTS, dose response (AID 1347062; cut-off not given, nearly all actives have AC50 up to about 27 µM;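 on AC50: cells exposed to compound for two days before readout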); details: JHH-DIPG-1 viability, CellTiter-Glo ATP luminescence
# [3] = viability loss in pontine glioma line – cell-based, SU-DIPG-IV, MIPE4.0, CellTiter-Glo, qHTS, dose response (AID 1347063; cut-off not given, nearly all actives have AC50 up to about 30 µM;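 further: compound exposure lasted 48 hours before the viability readout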); details: CellTiter-Glo ATP luminescence
# [4] = viability loss in pontine glioma line – cell-based, SU-DIPG-XXV, MIPE5.0, CellTiter-Glo, qHTS, dose response (AID 1347065; cut-off not given, nearly all actives have AC50 up to about 26 µM;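 further: cells exposed to compound for 48 hours before ATP readout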); details: CellTiter-Glo ATP luminescence
# [5] = growth inhibition of DIPG cells – cell-based, MIPE5.0 library, qHTS (AID 1347068; cut-off not given, nearly all actives have IC50 up to about 30 µM;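 on IC50: cells exposed to compound for 48 hours before viability readout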); details: SU-DIPG-XXV viability
# [6] = growth inhibition of DIPG cells – cell-based, MIPE4.0 library, CellTiter-Glo luminescence, qHTS (AID 1347066; cut-off not given, nearly all actives have AC50 up to about 30 µM;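 further: cells exposed to compound for 48 hours before readout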); details: SU-DIPG-VI viability, CellTiter-Glo ATP luminescence
# [7] = JHH-DIPG-1 glioma cell viability, MIPE5.0 library, CellTiter-Glo luminescence, qHTS (AID 1347067; cut-off not given, nearly all actives have AC50 up to about 26 µM;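 further: cells exposed to compound for 48 hours before readout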); details: JHH-DIPG-1 glioma viability, CellTiter-Glo ATP luminescence
# [8] = viability loss with induced miR-34 in A549 – imaging, A549 dox-inducible miR-34, nuclei and caspase counts, primary screen (AID 1347080;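 active means compounds whose cell count with miR-34 switched on is under 0.7 times the count with it off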); details: A549 miR-34 inducible, Hoechst nuclei count, 48 h
# [9] = compounds altering HSF1 focus formation in cells – imaging, Selleck Cancer Library (AID 1347162; in the data active means plate-normalised HSF1 focus index below about 0.46); details: human cells, HSF1 nuclear foci imaging, at 10 µM; SSMD: measured here: HSF1 foci SSMD mean; cell count: measured here: cell number; plate-normalised HSF1 focus index: stronger effect = lower value
# [10] = MELAS cybrid and Rieske KO viability enhancers – cell-based, MELAS cybrids, Rieske KO mouse fibroblasts, CellTiter-Glo, primary screen (AID 1508586;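 active means mean z-score across replicates of 1.96 or higher in either the MELAS or the Rieske mutant cell line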;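 further: z relative to plate mean and SD of compound and empty wells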); details: low glucose
# [11] = drug combination growth inhibition, ovarian cancer – cell-based, oncology-focused library, rucaparib conditional, profiling panel (AID 1508598); details: patient-derived ovarian cancer cells, CellTiter-Glo viability, 144 h, stronger effect = lower value
# [12] = viability loss in pontine glioma line – cell-based, SU-DIPG-XIII, MIPE5.0, CellTiter-Glo, qHTS, dose response (AID 1347064; cut-off not given, nearly all actives have AC50 up to about 23 µM;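 on AC50: cells exposed to compound for 48 hours before the viability read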); details: CellTiter-Glo ATP luminescence
# [13] = stronger effect = lower value, cell number ratio, induced over uninduced
# [14] = measured here: relative caspase fold change +Dox/-Dox
# [15] = measured here: total cells with miR-34 induction, stronger effect = lower value
# [16] = measured here: total cells without miR-34 induction
# [17] = MELAS cybrid survival, CellTiter-Glo 48 h, stronger effect = higher value
# [18] = Rieske KO mouse fibroblast survival, CellTiter-Glo 72 h
# [19] = at 0.000305 µM, OCI-C5x cells, with rucaparib 10 µM, 100% = cells with rucaparib alone
# [20] = at 0.000305 µM, OCI-C5x cells, without rucaparib
# [21] = at 0.000305 µM, OCI-P5x cells, with rucaparib 20 µM, 100% = cells with rucaparib alone
# [22] = at 0.000305 µM, OCI-P5x cells, without rucaparib
# [23] = at 0.00122 µM, OCI-C5x cells, with rucaparib 10 µM, 100% = cells with rucaparib alone
# [24] = at 0.00122 µM, OCI-C5x cells, without rucaparib
# [25] = at 0.00122 µM, OCI-P5x cells, with rucaparib 20 µM, 100% = cells with rucaparib alone
# [26] = at 0.00122 µM, OCI-P5x cells, without rucaparib
# [27] = at 0.00488 µM, OCI-C5x cells, with rucaparib 10 µM, 100% = cells with rucaparib alone
# [28] = at 0.00488 µM, OCI-C5x cells, without rucaparib
# [29] = at 0.00488 µM, OCI-P5x cells, with rucaparib 20 µM, 100% = cells with rucaparib alone
# [30] = at 0.00488 µM, OCI-P5x cells, without rucaparib
# [31] = at 0.0195 µM, OCI-C5x cells, with rucaparib 10 µM, 100% = cells with rucaparib alone
# [32] = at 0.0195 µM, OCI-C5x cells, without rucaparib
# [33] = at 0.0195 µM, OCI-P5x cells, with rucaparib 20 µM, 100% = cells with rucaparib alone
# [34] = at 0.0195 µM, OCI-P5x cells, without rucaparib
# [35] = at 0.0781 µM, OCI-C5x cells, with rucaparib 10 µM, 100% = cells with rucaparib alone
# [36] = at 0.0781 µM, OCI-C5x cells, without rucaparib
# [37] = at 0.0781 µM, OCI-P5x cells, with rucaparib 20 µM, 100% = cells with rucaparib alone
# [38] = at 0.0781 µM, OCI-P5x cells, without rucaparib
# [39] = at 0.313 µM, OCI-C5x cells, with rucaparib 10 µM, 100% = cells with rucaparib alone
# [40] = at 0.313 µM, OCI-C5x cells, without rucaparib
# [41] = at 0.313 µM, OCI-P5x cells, with rucaparib 20 µM, 100% = cells with rucaparib alone
# [42] = at 0.313 µM, OCI-P5x cells, without rucaparib
# [43] = at 1.25 µM, OCI-C5x cells, with rucaparib 10 µM, 100% = cells with rucaparib alone
# [44] = at 1.25 µM, OCI-C5x cells, without rucaparib
# [45] = at 1.25 µM, OCI-P5x cells, with rucaparib 20 µM, 100% = cells with rucaparib alone
# [46] = at 1.25 µM, OCI-P5x cells, without rucaparib
# [47] = at 5 µM, OCI-C5x cells, with rucaparib 10 µM, 100% = cells with rucaparib alone
# [48] = at 5 µM, OCI-C5x cells, without rucaparib
# [49] = at 5 µM, OCI-P5x cells, with rucaparib 20 µM, 100% = cells with rucaparib alone
# [50] = at 5 µM, OCI-P5x cells, without rucaparib
structure (smiles),measurement,setting,value
COc1cc2c(NC3CCN(C(C)C)CC3)nc(C3CCCCC3)nc2cc1OCCCN1CCCC1,AC50,[1],23.5 µM (active)
same,AC50,[2],8.33 µM (active)
same,AC50,[3],18.7 µM (active)
same,AC50,[4],20.9 µM (active)
same,IC50,[5],23.5 µM (active)
O=C(NC1CCNCC1)c1[nH]ncc1NC(=O)c1c(Cl)cccc1Cl,AC50,[1],6.61 µM (active)
same,AC50,[2],0.418 µM (active)
same,AC50,[3],0.935 µM (active)
same,AC50,[4],7.42 µM (active)
same,outcome,[6],inactive
same,AC50,[7],1.86 µM (active)
same,IC50,[5],4.68 µM (active)
same,fold change,[8]; [13],1.06 (inactive)
same,fold change,[8]; [14],0.925
same,cell count,[8]; [15],1340
same,cell count,[8]; [16],1260
same,SSMD,[9],-4.94
same,cell count,[9],7300
same,plate-normalised HSF1 focus index,[9],0.823 (inactive)
same,z-score,[10]; [17],0.31 (inactive)
same,z-score,[10]; [18],-1.14
same,viability,[11]; [19],126% (inactive)
same,viability,[11]; [20],105% (inactive)
same,viability,[11]; [21],89.7% (active)
same,viability,[11]; [22],97.4% (active)
same,viability,[11]; [23],116% (inactive)
same,viability,[11]; [24],113% (inactive)
same,viability,[11]; [25],95.9% (active)
same,viability,[11]; [26],103% (inactive)
same,viability,[11]; [27],118% (inactive)
same,viability,[11]; [28],117% (inactive)
same,viability,[11]; [29],103% (inactive)
same,viability,[11]; [30],105% (inactive)
same,viability,[11]; [31],110% (inactive)
same,viability,[11]; [32],118% (inactive)
same,viability,[11]; [33],96.7% (active)
same,viability,[11]; [34],99% (active)
same,viability,[11]; [35],108% (inactive)
same,viability,[11]; [36],118% (inactive)
same,viability,[11]; [37],93.7% (active)
same,viability,[11]; [38],89.4% (active)
same,viability,[11]; [39],86.2% (active)
same,viability,[11]; [40],99.6% (active)
same,viability,[11]; [41],88% (active)
same,viability,[11]; [42],78.2% (active)
same,viability,[11]; [43],10.3% (active)
same,viability,[11]; [44],13.9% (active)
same,viability,[11]; [45],20.4% (active)
same,viability,[11]; [46],15.8% (active)
same,viability,[11]; [47],13% (active)
same,viability,[11]; [48],12.2% (active)
same,viability,[11]; [49],17.1% (active)
same,viability,[11]; [50],14% (active)
CN[C@H]1CCc2cc(OC)c(OC)c(OC)c2-c2ccc(OC)c(=O)cc21,AC50,[1],0.105 µM (active)
same,AC50,[2],0.0148 µM (active)
same,AC50,[12],0.132 µM (active)
same,AC50,[4],0.166 µM (active)
same,AC50,[7],0.148 µM (active)
same,IC50,[5],0.148 µM (active)
O=c1ncn2nc(Sc3ccc(F)cc3F)ccc2c1-c1c(Cl)cccc1Cl,outcome,[1],inactive
same,outcome,[2],inactive
same,outcome,[12],inactive
same,outcome,[6],inactive
same,outcome,[7],inactive
same,outcome,[5],inactive
same,fold change,[8]; [13],0.89 (inactive)
same,fold change,[8]; [14],1.87
same,cell count,[8]; [15],6460
same,cell count,[8]; [16],7250
same,z-score,[10]; [17],-0.528 (inactive)
same,z-score,[10]; [18],1.18
CC[C@@H]1C(=O)N(C)c2cnc(Nc3ccc(C(=O)NC4CCN(C)CC4)cc3OC)nc2N1C1CCCC1,AC50,[1],0.0661 µM (active)
same,AC50,[2],8.33 µM (active)
same,AC50,[12],1.48 µM (active)
same,AC50,[4],0.0372 µM (active)
same,AC50,[6],20.9 µM (active)
same,SSMD,[9],4.3
same,cell count,[9],7240
same,plate-normalised HSF1 focus index,[9],1.16 (inactive)
same,viability,[11]; [19],116% (inactive)
same,viability,[11]; [20],133% (inactive)
same,viability,[11]; [21],89.2% (active)
same,viability,[11]; [22],77.1% (active)
same,viability,[11]; [23],126% (inactive)
same,viability,[11]; [24],124% (inactive)
same,viability,[11]; [25],89.5% (active)
same,viability,[11]; [26],50.9% (active)
same,viability,[11]; [27],51.4% (active)
same,viability,[11]; [28],47.2% (active)
same,viability,[11]; [29],74.9% (active)
same,viability,[11]; [30],17% (active)
same,viability,[11]; [31],40.7% (active)
same,viability,[11]; [32],37.1% (active)
same,viability,[11]; [33],71.7% (active)
same,viability,[11]; [34],18.2% (active)
same,viability,[11]; [35],38.3% (active)
same,viability,[11]; [36],30.4% (active)
same,viability,[11]; [37],66.7% (active)
same,viability,[11]; [38],16.5% (active)
same,viability,[11]; [39],32.5% (active)
same,viability,[11]; [40],30.3% (active)
same,viability,[11]; [41],48.5% (active)
same,viability,[11]; [42],15.8% (active)
same,viability,[11]; [43],15.9% (active)
same,viability,[11]; [44],18.2% (active)
same,viability,[11]; [45],43% (active)
same,viability,[11]; [46],15.1% (active)
same,viability,[11]; [47],18% (active)
same,viability,[11]; [48],21.9% (active)
same,viability,[11]; [49],34.3% (active)
same,viability,[11]; [50],15.2% (active)
